Only some compounds are listed: those with a hit (about 0.7% of all), similar ones and a draw of the others.
BioA inh: blocks M. tuberculosis BioA enzyme activity | purified M. tuberculosis BioA enzyme, plate reader | inhibition, % at 9.99 µM | actives 0.096% (n = 360,000) | AID 602481; in the data active = inhibition above about 40%
DUSP3 inh: inhibitors of human VHR1 phosphatase (DUSP3). recombinant VHR phosphatase, pNPP absorbance. actives 0.52% (n = 290,000). AID 1654. P51452. inhibition, % at 13.3 µM; in the data active = inhibition above about 50%
Target sequence (P51452 whole entry, looked up): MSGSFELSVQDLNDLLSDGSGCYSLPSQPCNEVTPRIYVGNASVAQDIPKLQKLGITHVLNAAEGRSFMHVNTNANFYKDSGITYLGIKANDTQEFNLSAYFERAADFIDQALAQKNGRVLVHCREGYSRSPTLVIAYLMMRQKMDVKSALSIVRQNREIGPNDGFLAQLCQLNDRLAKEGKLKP
SARS 3CLpro inh: SARS-CoV 3CLpro protease inhibition; P0C6X7; recombinant SARS-CoV 3CLpro, quenched FRET peptide cleavage; inhibition, % at 6 µM; actives 0.14% (n = 290,000); in the data active = inhibition above about 12%
FadD28 FP inh: inhibitors of Mycobacterium tuberculosis FadD28 bisubstrate binding; FadD28 bisubstrate probe binding, fluorescence polarization; inhibition, % at 12.5 µM; actives 0.22% (n = 360,000); AID 588549; in the data active = inhibition above about 8.5%, passing the limit was not always enough
Mtb hypoxia rep: reduces hypoxia-regulated biosensor signal in M. tuberculosis; M. tuberculosis hypoxia-regulated fluorescent reporter, fluorescence; fluorescence inhibition, % (test concentration not listed); actives 0.1% (n = 300,000); in the data active = fluorescence inhibition mostly above about 23%, no sharp cut-off; inactive = mostly below about 17%
Hits are given with their value; 0 = inactive; - = no result shown.

SMILES	BioA inh	DUSP3 inh	SARS 3CLpro inh	FadD28 FP inh	Mtb hypoxia rep
O=C(Nc1ccccc1F)Nc1ccccc1OC(F)F	-	56.3	0	0	0
O=C(O)C(Cc1ccccc1)NC(=O)C(c1ccccc1)(c1ccccc1)c1ccccc1 (centres undefined)	-	-	-	-	0
O=C(CN1C(=O)CSc2ccc(S(=O)(=O)N3CCCCC3)cc21)NCc1ccccc1	0	0	0	0	0
C=CCNC(=O)N1CCC(n2nccc2NC(=O)CCCc2ccccc2)CC1	0	55.6	0	0	0
COc1ccc(C(=O)NCCN2C(=O)S/C(=C\c3cccnc3)C2=O)c(OC)c1OC	0	0	0	0	0
Cc1nc(C)c(-c2csc(Nc3ccc(O)c(C(=O)O)c3)n2)s1	0	0	0	17	0
Cc1nnc(NC(=O)CSc2ccc(-c3ccccn3)nn2)s1	-	0	0	-	67.6
COc1ccc(CN(CC(=O)NCc2ccccc2)C(=O)CCC(=O)Nc2cc(C)ccn2)cc1	0	52.0	0	0	0
Cc1cc(C)cc(C(=O)Nc2c3c(nn2C(C)(C)C)CS(=O)(=O)C3)c1	0	51.3	0	0	0
CCN1C(=O)C2C(c3ccc(-c4ccc(F)cc4)cc3)N[C@@](Cc3ccccc3)(C(=O)OC)C2C1=O (some centres undefined)	-	-	-	-	0
O=C(NCc1ccc2c(c1)OCO2)c1cccc(C(=O)NCc2ccc3c(c2)OCO3)c1	0	0	0	0	0
O=C1c2ccccc2C(=O)c2c(O)c(O)cc(O)c21	0	-	-	47	0
COc1ccc2c(Cl)c(C(=O)NN=Cc3ccncc3)sc2c1	-	-	-	-	0
O=C(NN=C/C(Cl)=C/c1ccccc1)c1ccccc1F	-	-	-	-	0
COCCCNC(=S)N1CCCN(c2nc3cc(C)c(C)cc3cc2C#N)CC1	0	0	0	0	0
COCCNC(=O)C(c1ccc(C)o1)N(Cc1ccc(OC)cc1)C(=O)Cn1nnc2ccccc21 (centres undefined)	0	0	0	0	-
CCOC(=O)CC1c2cc(F)ccc2S(=O)(=O)N1c1cccc(OC)c1 (centres undefined)	-	-	-	-	0
COC(=O)C1=C(C(=O)OC)C2Nc3ccccc3[C@@]23CC(C(=O)OC)N(C(=O)c2ccc(Br)cc2)C3=N1 (some centres undefined)	-	-	-	-	0
O=Cc1ccc(OC(=O)C2CC(=O)N(c3ccc(F)cc3)C2)cc1 (centres undefined)	0	51.2	0	0	0
CCn1c(O)c(N=NC(=O)c2ccc(CSc3nncn3C)cc2)c2ccccc21	0	0	0	0	42
CC(C)CC(NC(=O)c1nc[nH]c1C(=O)NCc1ccccc1)C(=O)OC(C)(C)C (centres undefined)	-	-	-	-	0
COc1ccc(CCNC(=O)c2c(O)c3ccccc3[nH]c2=O)cc1OC	0	-	0	0	0
OCC#CCSc1nnc(-c2ccccc2Br)o1	0	0	0	0	41
COc1ccc2oc(=O)c(C(=O)NC3CCCCCC3)cc2c1	0	50	0	0	0
COCCNS(=O)(=O)c1ccc(-c2ccc(C)cc2)cc1	0	0	0	0	77.5
SMILES	BioA inh	DUSP3 inh	SARS 3CLpro inh	FadD28 FP inh	Mtb hypoxia rep
CC(C)c1cc(C(=O)N2CCCC(C(=O)c3ccc4ccccc4c3)C2)on1 (centres undefined)	0	0	0	0	0
CN(C)CCOc1ccc(-c2c(-c3ccsc3)sc3ccccc23)cc1	0	-	-	0	-
CC1CCCN(S(=O)(=O)c2ccc(S(=O)(=O)N3CCCN(Cc4ccccc4)C3)cc2)C1 (centres undefined)	0	51.9	-	0	0
O=C(CO)NN=Cc1ccc(Cl)cc1	-	-	-	-	0
COc1ccc(C(C(=O)NC2CCCC2)N(Cc2cccnc2)C(=O)Cc2cccs2)c(OC)c1 (centres undefined)	0	0	0	0	0
COc1cc(NC(=O)c2ccc(NS(=O)(=O)c3c(C)noc3C)cc2)cc(OC)c1	0	0	0	0	-
Nc1ccc(S(=O)(=O)Nc2cnc3ccccc3n2)cc1	0	0	0	0	-
CCCN1C(=O)c2ccccc2NC1c1ccc(OC)cc1OC (centres undefined)	0	0	0	0	0
O=C(NCCCN1CCCCC1)C1CCC(CNS(=O)(=O)c2cccc3nsnc23)CC1 (centres undefined)	0	0	0	0	0
O=C(c1ccc(Cl)cc1)N1CCc2ccccc21	0	56	0	0	0
Cn1c2ccccc2c(=O)c2ccc(NCCc3cccs3)cc21	0	-	-	0	38.1
C=CC[n+]1ccc(/C=C2\C=Cc3cc(C)ccc3N2CC)c2ccccc21	0	0	0	0	36.0
COc1ccc2c(/C=N/Nc3ccc(C(=O)O)cc3)c[nH]c2c1	0	0	0	13.8	-
CCCCCCCCCCCCCCCCCCNc1ccn(C2OC(COP(=O)(O)OCC3OC(n4cc(F)c(=O)[nH]c4=O)CC3O)C(O)C2O)c(=O)n1 (centres undefined)	-	-	-	53.4	-
COc1cccc2c1C(=O)c1c(O)c3c(c(O)c1C2=O)CC(O)(C(=O)CO)CC3OC1CC(N(C)C)C(O)C(C)O1 (centres undefined)	-	-	-	65	-
COc1ccc(Cl)cc1N(CC(=O)Nc1ccccc1C(=O)N1CCCC1)S(C)(=O)=O	0	58	0	-	0
CC1Oc2cc3c(-c4c(O)cc(O)c5c(O)c6c(cc45)OC(C)C(C)C6=O)c(O)cc(O)c3c(O)c2C(=O)C1C (centres undefined)	0	0	0	31.3	-
CC(Oc1ccc(Cl)cc1Cl)C(=O)Nc1ccc(S(=O)(=O)Nc2cnc3ccccc3n2)cc1 (centres undefined)	-	0	0	-	-
CN(C)N=Cc1ccc(P(c2ccc(C=NN(C)C)o2)c2ccc(C=NN(C)C)o2)o1	-	-	-	-	0
CCOC(=O)c1cnc(N=CN(C)C)s1	-	-	-	-	0
Cc1ccc(NC(=S)N2CCCCCC2)c(C)c1	0	52.8	0	0	0
S=C(Nc1ccc(N2CCOCC2)cc1)Nc1ccc2nc(-c3ccco3)c(-c3ccco3)nc2c1	0	50.3	0	0	-
O=c1[nH]c(N/N=C/c2ccc(O)cc2)nc2ccccc12	-	0	0	0	-
CCCCCCCCn1ccc(=N)cc1	0	0	0	0	0
O=C(c1cccc(-c2ccccc2)c1)N1CC[C@@H](N2CCC(O)CC2)[C@H](O)C1	0	51	0	0	-
SMILES	BioA inh	DUSP3 inh	SARS 3CLpro inh	FadD28 FP inh	Mtb hypoxia rep
NS(=O)(=O)c1ccc(-c2ccc(C=O)o2)cc1	-	0	0	0	0
Cc1ccnc(NC(=O)c2ccc(COc3c(F)c(F)cc(F)c3F)o2)c1	0	58	0	0	0
CN1CCC(=O)N(C(CSc2ccccc2)c2ccccc2)CC1 (centres undefined)	-	-	-	-	0
CC(=O)NCCNC(=O)c1ccc(CSc2nc3ccccc3s2)cc1	0	59.7	0	0	-
CC1CCCN(CCCNC(=O)c2ccc(CS(=O)(=O)c3c(Cl)cccc3Cl)o2)C1 (centres undefined)	0	56	0	0	0
CCN1C(=O)C2C(c3ccc(-c4ccc(OC)cc4)c(OC)c3)N[C@@](Cc3ccccc3)(C(=O)OC)C2C1=O (some centres undefined)	-	-	-	-	0
Cc1ccc(CSCCNC(=O)c2ccc(Cl)c(S(=O)(=O)N3CCOCC3)c2)cc1	0	0	0	34	0
CCCCn1c(=O)c2c(nc3n2CCCN3Cc2ccccc2)n(C)c1=O	-	58.2	0	0	0
Nc1c2ccccc2nc2ccccc12	0	0	0	0	0
Cc1ccc(/C=C/C(=O)C2C(=O)c3ccccc3C2=O)cc1	-	0	0	11.0	0
